Measured values published in PubChem BioAssay (Tox21).
Inconclusive results are not listed. The source made the active and inactive calls. Unless noted, calls follow the shape of the dose curve; as a rule, active = well fitted curve in the direction sought with a large enough effect in the repeat runs; inconclusive = weak or mixed curves; inactive = no such curve, though single readings can be large; an effect the other way counts as inactive or inconclusive.

Tests used:
[1] = qHTS assay for small molecules that induce genotoxicity in human embryonic kidney cells expressing luciferase-tagged ATAD5 (AID 651632); conditions: HEK293T ATAD5-luciferase induction, 16 h; series mostly up to 83.3 µM; also: nearly all actives have a fitted effect of over 15% in size; also: potency is read from the fitted curve at half-maximal effect
Summary of the method: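 Cells were seeded at 2,000 per well, dosed with compound, and incubated 16 hr at 37C in 5% CO2. Luciferase activity was then quantified after a 30 min room-temperature incubation with Amplite.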

[2] = qHTS assay for small molecule agonists of the p53 signaling pathway - cell viability (AID 651633; calls by dose curve; also: nearly all actives have a fitted effect of over 30% in size; also: potency is read from the fitted curve at half-maximal effect); conditions: p53RE-bla HCT-116 viability, ATP luminescence, 16 h; series mostly up to 83.3 µM
Summary of the method: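 p53RE-bla cells were treated with compound for 16 hours at 37 C. Cytotoxicity was then measured as CellTiter-Glo luminescence after 30 min at room temperature.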

[3] = qHTS assay for small molecules that induce genotoxicity in human embryonic kidney cells expressing luciferase-tagged ATAD5 - cell viability (AID 651634; calls by dose curve; also: nearly all actives have a fitted effect of over 25% in size; also: potency is read from the fitted curve at half-maximal effect); conditions: HEK293T ATAD5-luc cells viability, CellTiter-Fluor, 15.5 h; series mostly up to 83.3 µM
Summary of the method: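 Cells (HEK293T, luciferase-tagged ATAD5) are seeded at 2,000 per well, dosed with compound or DMSO vehicle, and incubated 15.5 hr at 37C and 5% CO2. CellTiter-Fluor is added for 30 min before fluorescence is measured.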

[4] = qHTS assay for small molecule disruptors of the mitochondrial membrane potential - cell viability (AID 720634; calls by dose curve; also: nearly all actives have a fitted effect of over 20% in size; also: potency is read from the fitted curve at half-maximal effect); conditions: HepG2 viability, ATP luminescence (CellTiter-Glo), 1 h; series mostly up to 83.2 µM
Summary of the method: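 Cytotoxicity was measured by ATP quantitation in HepG2 wells that had first been treated with compound for 1 hr and stained with m-MPI dye; CellTiter-Glo incubation was 30 min at room temperature.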

[5] = qHTS assay for small molecule disruptors of the mitochondrial membrane potential (AID 720635); conditions: HepG2 mitochondrial membrane potential, Mito-MPS dye ratio; series mostly up to 83.2 µM; also: potency is read from the fitted curve at half-maximal effect
Summary of the method: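 HepG2 cells exposed to compound 1 hr at 37C, then Mito-MPS dye 30 min. Ratio read of aggregate (540/590 nm) versus monomer (490/535 nm) fluorescence.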

[6] = qHTS assay to test for compound auto fluorescence at 590 nm (red) in HepG2 cells (AID 720674); conditions: HepG2 autofluorescence, red 540/590 nm, 1 h; series mostly up to 91.3 µM
Summary of the method: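 Seeding: 2,000 HepG2 cells/well, MEM/10% FBS, overnight 37 C. Dosing: compound vs DMSO. Incubation: 1 hr, 37 C, 5% CO2. Read: fluorescence 540 ex/590 em, Rose Bengal sodium as red reference.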

[7] = qHTS assay to test for compound auto fluorescence at 535 nm (green) in HepG2 cells (AID 720675); conditions: green autofluorescence 485/535 nm, 1 h; series mostly up to 91.3 µM
[8] = qHTS assay to test for compound auto fluorescence at 460 nm (blue) in HEK293 cells (AID 720678); conditions: blue autofluorescence 405/460 nm; series mostly up to 91.3 µM
Summary of the method: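 Blue read-out at excitation 405 nm and emission 460 nm follows overnight compound exposure of HEK293 cells at 37C in 5% CO2. Activity is given as auto fluorescence equivalency to triamterene.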

[9] = qHTS assay to test for compound auto fluorescence at 590 nm (red) in HEK293 cells (AID 720679); conditions: red autofluorescence 540/590 nm; series mostly up to 91.3 µM
Summary of the method: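 Red channel, Ex/Em 540/590nm; signal expressed as equivalency to Rose Bengal sodium. HEK293, 2,000 cells/well, 10% dialyzed FBS; 23 nL compound pinned after 4-5 hr attachment; overnight 37C/5% CO2 before reading.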
% is scaled to controls: 0 for no effect and ±100 for the full control effect.

Cc1ccc(C(C)C)cc1O
active: Potency [5] 48.6 µM
inactive: Potency [1] | Potency [2] | Potency [3] | Potency [4] | outcome [6] | outcome [7] | outcome [8] | outcome [9]

Cc1nc(-c2ccccn2)ncc1C(=O)Nn1cc(C)c2cc(F)ccc21
inactive: Potency [1] | Potency [2] | Potency [3] | Potency [4] | Potency [5] | outcome [6] | outcome [7] | outcome [8]

CCN(CCCc1ccccc1)CCCc1ccccc1
inactive: Potency [1] | Potency [2] | Potency [3] | Potency [4] | fluorescence, relative to Rose Bengal [6] 0.32% [at 18.6 µM] | fluorescence, % of fluorescein control [7] -0.0397% [at 18.6 µM] | fluorescence, % of triamterene [8] 0.0775% [at 18.6 µM] | fluorescence, % of fluorescent control [9] -0.195% [at 18.6 µM]

Cc1ccc(C)c(N)c1
inactive: Potency [1] | Potency [2] | Potency [3] | Potency [4] | outcome [6] | outcome [7] | outcome [8] | outcome [9]

CC(=O)N(CC(O)CN(C(C)=O)c1c(I)c(C(=O)NCC(O)CO)c(I)c(C(=O)NCC(O)CO)c1I)c1c(I)c(C(=O)NCC(O)CO)c(I)c(C(=O)NCC(O)CO)c1I (stereo unspecified)
inactive: Potency [1] | Potency [2] | Potency [3] | Potency [4] | Potency [5] | fluorescence, relative to Rose Bengal [6] 0.142% [at 18.6 µM] | fluorescence, % of fluorescein control [7] 0.0792% [at 18.6 µM] | fluorescence, % of triamterene [8] 0.0832% [at 18.6 µM] | fluorescence, % of fluorescent control [9] -0.003% [at 18.6 µM]

CC(C)C[C@H](NC(=O)OCC1c2ccccc2-c2ccccc21)C(=O)O
inactive: Potency [2] | Potency [3] | Potency [4] | outcome [6] | outcome [7] | outcome [8] | outcome [9]
active: Potency [1] 12.2 µM

N#Cc1ccc(C(c2ccc(C#N)cc2)n2cncn2)cc1
inactive: Potency [1] | Potency [2] | Potency [3] | Potency [4] | Potency [5] | outcome [6] | outcome [7] | outcome [8] | outcome [9]

CN1CCC[C@@H]1Cc1c[nH]c2ccc(CCS(=O)(=O)c3ccccc3)cc12
inactive: Potency [1] | Potency [2] | Potency [3] | Potency [4] | Potency [5] | outcome [6] | outcome [8] | outcome [9]

CCOc1ccc(NS(=O)(=O)c2ccc(N)cc2)nn1
inactive: Potency [1] | Potency [2] | Potency [3] | Potency [4] | Potency [5] | outcome [6] | outcome [7] | outcome [8]

CN1[C@@H]2CC[C@H]1CC(OC(=O)c1c[nH]c3ccccc13)C2 (stereo partly specified)
inactive: Potency [1] | Potency [2] | Potency [3] | Potency [4] | Potency [5] | outcome [6] | outcome [7] | outcome [9]

Cc1nnc(SCC2=C(C(=O)O)N3C(=O)[C@@H](NC(=O)Cn4cnnn4)[C@H]3SC2)s1
inactive: Potency [1] | Potency [2] | Potency [3] | Potency [4] | Potency [5] | outcome [6] | outcome [7] | outcome [8] | outcome [9]

O=C(O)[C@@H](O)[C@H](O)[C@H](O)[C@@H](O)C(=O)O
inactive: Potency [1] | Potency [2] | Potency [3] | Potency [4] | Potency [5] | outcome [6] | outcome [7] | outcome [8] | outcome [9]

O=C(O)[C@@H]1CSCN1
inactive: Potency [1] | Potency [2] | Potency [3] | Potency [4] | Potency [5] | outcome [6] | outcome [7] | outcome [8] | outcome [9]

Cn1cnc2c(F)c(Nc3ccc(Br)cc3Cl)c(C(=O)NOCCO)cc21
inactive: Potency [1] | Potency [2] | Potency [3] | Potency [4] | outcome [6] | outcome [7]

c1ccc(CN(CC2=NCCN2)c2ccccc2)cc1
inactive: Potency [1] | Potency [2] | Potency [3] | Potency [4] | Potency [5] | outcome [6] | outcome [7] | outcome [9]

Cc1ccc([N+](=O)[O-])c(N)c1
inactive: Potency [1] | Potency [2] | Potency [3] | Potency [4] | Potency [5] | outcome [6] | outcome [7] | outcome [8] | outcome [9]

CN1C(=O)CC(c2ccccc2)C1=O (stereo unspecified)
inactive: Potency [1] | Potency [2] | Potency [3] | Potency [4] | outcome [6] | outcome [7] | outcome [8] | outcome [9]

COc1ccc2nc(NC(=O)Nc3ccccc3)sc2c1
inactive: Potency [2] | Potency [3] | outcome [6] | outcome [7] | outcome [8] | outcome [9]
active: Potency [1] 0.75 µM | Potency [4] 6.68 µM | Potency [5] 1.19 µM

CC(=O)OC1C2(C)CCC(C2)C1(C)C (stereo unspecified)
inactive: Potency [1] | Potency [2] | Potency [3] | Potency [4] | Potency [5] | outcome [6] | outcome [7] | outcome [8] | outcome [9]

CC1(C)C(=O)N(Cl)C(=O)N1Br
inactive: Potency [1] | Potency [2] | Potency [3] | Potency [4] | outcome [6] | outcome [7] | outcome [8] | outcome [9]

CCNCCO
inactive: Potency [1] | Potency [2] | Potency [3] | Potency [4] | Potency [5] | outcome [6] | outcome [7] | outcome [8] | outcome [9]

CNCCC(Oc1ccccc1OC)c1ccccc1 (stereo unspecified)
inactive: Potency [1] | Potency [2] | Potency [3] | Potency [4] | Potency [5] | outcome [6] | outcome [7] | outcome [8] | outcome [9]

CC(=O)Oc1cc(C(C)C)c(OCCN(C)C)cc1C
inactive: Potency [1] | Potency [2] | Potency [3] | fluorescence, relative to Rose Bengal [6] 0.0269% [at 18.6 µM] | fluorescence, % of fluorescein control [7] 0.0486% [at 18.6 µM] | fluorescence, % of triamterene [8] -0.184% [at 18.6 µM] | fluorescence, % of fluorescent control [9] -0.192% [at 18.6 µM]

CCCCCCOc1ccc(N)cc1
inactive: Potency [2] | Potency [3] | Potency [4] | outcome [6] | outcome [7] | outcome [8] | outcome [9]

CCCCCCCCc1ccc(S(=O)(=O)O)cc1
inactive: Potency [1] | Potency [3] | Potency [4] | outcome [6] | outcome [7] | outcome [9]

CCOc1ccc(OCC)c(Cl)c1
inactive: Potency [1] | Potency [2] | Potency [3] | Potency [4] | outcome [6] | outcome [8] | outcome [9]

NC1=NCC2c3ccccc3Cc3ccccc3N12 (stereo unspecified)
inactive: Potency [2] | Potency [3] | Potency [4] | Potency [5] | outcome [6] | outcome [8] | outcome [9]

CCOc1ccc(NC(N)=O)cc1
inactive: Potency [1] | Potency [2] | Potency [3] | Potency [4] | outcome [6] | outcome [9]

CN(CCCN1c2ccccc2CCc2ccccc21)CC(=O)c1ccc(Cl)cc1
inactive: Potency [2] | Potency [3] | Potency [4] | outcome [6] | outcome [7] | outcome [8] | outcome [9]

Cc1c[nH]c(=S)[nH]c1=O
inactive: Potency [1] | Potency [3] | Potency [4] | outcome [6] | outcome [7] | outcome [8] | outcome [9]

O=C1Nc2ccc([N+](=O)[O-])cc2C1=O
inactive: Potency [1] | Potency [2] | outcome [6] | outcome [7] | outcome [8] | outcome [9]
active: Potency [5] 68.5 µM

CCCCC(=O)O[C@]1(C(=O)CO)[C@H](C)C[C@H]2[C@@H]3CCC4=CC(=O)C=C[C@]4(C)[C@@]3(F)[C@@H](O)C[C@@]21C
inactive: Potency [1] | Potency [3] | outcome [6] | outcome [8] | outcome [9]
active: Potency [5] 10.6 µM

C=O
inactive: Potency [2] | Potency [3] | Potency [4] | outcome [6] | outcome [7] | outcome [8] | outcome [9]

CCCCCCCCCCCCOCCOS(=O)(=O)O
inactive: Potency [1] | Potency [3] | Potency [4] | outcome [6] | outcome [7] | outcome [8] | outcome [9]
active: Potency [2] 61.1 µM

CC1(O)CSC(C)(O)CS1 (stereo unspecified)
inactive: Potency [1] | Potency [2] | Potency [3] | Potency [4] | outcome [6] | outcome [7] | outcome [8] | outcome [9]

CC(C)=CCCC(C)CCOC=O (stereo unspecified)
active: Potency [3] 54.5 µM
inactive: Potency [1] | Potency [2] | outcome [6] | outcome [7] | outcome [8]
